One experiment relates to CAOV3. Put plainly: Primary qHTS to identify gynecologic anti-cancer compounds using libraries of approved drugs and bioactive compounds (AID 1345084). Also: nearly all actives have a fitted effect of over 55% in size. To be noted: Gynecologic cancer cell panel viability, ATPlite luminescence, 48 h; series mostly up to 57.5 µM. Put shortly: (§1)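 Luminescence from the ATPlite ATP-monitoring reagent indicates viable cell number; lower signal means cytotoxicity. Cells received compound 16 h after seeding and were exposed for 48 h across five concentrations.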
Background: In qHTS, concentration-response curves come from the screen itself.

A further experiment relates to Es-2. The description is as above. Particulars: Gynecologic cancer cell panel viability, ATPlite luminescence, 48 h; series mostly up to 57.5 µM. The method in brief:
as §1

The subject of a further experiment is Hek293T. The experiment is described as above. Particulars: Gynecologic cancer cell panel viability, ATPlite luminescence, 48 h, control line for the selectivity index; series mostly up to 57.5 µM. Put shortly:
as §1

Another experiment has as its system JEG-3. The description is as above. Particulars: Gynecologic cancer cell panel viability, ATPlite luminescence, 48 h; series mostly up to 57.5 µM. The method in brief:
as §1
Background: Cellular ATP, detected with luciferase, serves as a proxy for viable cell number.

The next experiment relates to OV90. The description is as above. To be noted: Gynecologic cancer cell panel viability, ATPlite luminescence, 48 h; series mostly up to 57.5 µM. Put shortly: as §1
For the next experiment, the system named is PA-1. The description is as above. Particulars: Gynecologic cancer cell panel viability, ATPlite luminescence, 48 h; series mostly up to 57.5 µM. Put shortly:
as §1

The subject of a further experiment is SKOV3. The description is as above. Particulars: Gynecologic cancer cell panel viability, ATPlite luminescence, 48 h; series mostly up to 57.5 µM. The method in brief:
as §1

The subject of a further experiment is CASKI. The description is as above. Particulars: Gynecologic cancer cell panel viability, ATPlite luminescence, 48 h; series mostly up to 57.5 µM. Put shortly: as §1
The test system of the next experiment is Tov-21-G. The experiment is described as above. To be noted: Gynecologic cancer cell panel viability, ATPlite luminescence, 48 h; series mostly up to 57.5 µM. The method in brief:
as §1

For another experiment, the system named is Tov112D. The experiment is described as above. Particulars: Gynecologic cancer cell panel viability, ATPlite luminescence, 48 h; series mostly up to 57.5 µM. Put shortly:
as §1

Experiment [1] in a line: qHTS assay to identify inhibitors of the type 1 interferon - major histocompatibility complex class I in skeletal muscle: Counter screen cell viability and HiBit confirmation (AID 1347412). As to all read-outs here: nearly all actives have a fitted effect of over 60% in size. To be noted: iHSKM muscle cells + IFN-b, HiBiT or CellTiter-Glo, 24 h; for activity change, negative = inhibition: at 45.9 µM (top of the series). Put shortly:
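HLA-B*08:01–HiBiT knock-in immortalized human myoblasts (C25cl48) stimulated with 4.0 ng/ml human IFN-beta and dosed with compound in a 12-point 1:3 titration (top final 46 uM). After 24 hrs at 37 C, HiBiT lytic luminescence or CellTiter Glo ATP read out.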

In another experiment the test system is HeLa. Briefly: Primary qHTS to identify gynecologic anti-cancer compounds using libraries of approved drugs and bioactive compounds (AID 1345084). Also: nearly all actives have a fitted effect of over 55% in size. To be noted: Gynecologic cancer cell panel viability, ATPlite luminescence, 48 h; series mostly up to 57.5 µM. The method in brief: as §1

Records with an inconclusive call do not appear. Values without a mark were called inactive. Calls of active or inactive are those of the source. Calls follow the shape of the dose curve; as a rule, active = well fitted curve in the direction sought with a large enough effect; inconclusive = small, poorly fitted or top-dose-only effect, or another doubt; inactive = no such curve, though single readings can be large; an effect the other way counts as inactive or inconclusive.
% is scaled to controls: 0 for no effect and ±100 for the full control effect; potency is read from the fitted curve at half-maximal effect.

With `NCCOc1cc(C(=O)Nc2cc(OCCN)c3ccccc3n2)nc(C(=O)Nc2cc(OCCN)c3ccccc3n2)c1`, the Potency entry in the experiment with CAOV3, in the experiment with Es-2, in the experiment on Hek293T, with JEG-3 and with OV90 was “inactive” throughout. In addition, the Potency is 7.94 µM (active) with PA-1 and 8.91 µM (active) in the experiment with SKOV3.
With `O=C(NCCCc1ccccc1)c1cccc(-c2cc(O)c3ncccc3c2)c1`, the Potency result in the experiment with CAOV3, with CASKI and in the experiment with Tov-21-G was “inactive” in each case. The Potency is 11.2 µM (active) with SKOV3 and 17.8 µM (active) in the experiment with Tov112D.
In the case of `COc1cccc(OCCCN)c1-c1cc(Nc2cnc(C#N)cn2)n[nH]1`, the Potency in the experiment on CAOV3 was 14.1 µM (active); in experiment [1] (HiBiT), 15.7 µM (active); in [1] (Viability), 17.6 µM (active). The Potency entry with CASKI was “inactive”.
Regarding `CC(C)NC(=O)COc1cccc(-c2nc(Nc3ccc4[nH]ncc4c3)c3ccccc3n2)c1`, the Potency with CAOV3 was 25.1 µM (active); in the experiment on HeLa, 17.8 µM (active). The Potency entry with JEG-3 and in the experiment with OV90 was “inactive” throughout.
On to `COc1ccc(Cl)c(Nc2ncnc3cc(OCC4CCN(C)CC4)c(OC)cc23)c1`, for which the Potency was 8.91 µM (active) with CAOV3, 3.55 µM (active) with SKOV3 and 3.16 µM (active) in the experiment with Tov-21-G. Further, the Potency result with Es-2, in the experiment on HeLa, in the experiment with Hek293T, in the experiment with JEG-3 and in the experiment with Tov112D was “inactive” in each case.
`CCN1CCN(Cc2ccc(NC(=O)c3ccc(C)c(Oc4ccnc5[nH]ccc45)c3)cc2C(F)(F)F)CC1`: the Potency entry in the experiment on CAOV3, with Es-2, with HeLa and with Hek293T was “inactive” each time. The Potency with Tov-21-G was 12.6 µM (active).
Consider `Cc1c(NC(=O)OCC2COCCN2)cn2ncnc(Nc3ccc4c(cnn4Cc4cccc(F)c4)c3)c12` (stereo not drawn), for which the Potency result with CAOV3, with Es-2, with HeLa, in the experiment on Hek293T and in the experiment with OV90 was “inactive” each time.
For the compound `CS/C=C/C(=O)O[C@@H]1CCC2=CC(=O)C(=C(C)C)C[C@]2(C)[C@H]1C`, the Potency result in the experiment with CAOV3, in the experiment with Es-2, in the experiment with HeLa, with Hek293T, with JEG-3 and with OV90 was “inactive” in each case. The Potency result in the experiment with PA-1, in the experiment with Tov-21-G and with Tov112D was “inactive” in each case.
Take `C=C1C(=O)O[C@@H]2C3C(=C(C)[C@@H](O)[C@@H](OC(=O)/C(=C/C)COC(C)=O)[C@@H]12)C(=O)[C@H]1O[C@@]31C` (stereo partly drawn): the Potency in the experiment with CAOV3 is 8.91 µM (active); in the experiment with Es-2, 8.91 µM (active); in the experiment on Hek293T it was 7.94 µM (active); in the experiment on PA-1, 8.91 µM (active); in the experiment on Tov112D, 12.6 µM (active). Further, the Potency entry in the experiment with HeLa and in the experiment on OV90 was “inactive” throughout.
With `CC(C)C[C@@H]1NC(=O)[C@@H]2C[C@@]34C[C@@H]5[C@@]6(C)CCCC(C)(C)C6CC[C@@]5(C)N(c5ccccc53)[C@H]4N2C1=O` (stereo partly drawn), the Potency entry in the experiment with CAOV3, in the experiment with HeLa, in the experiment with Tov-21-G and in the experiment on Tov112D was “inactive” each time.
On to `COc1ccc(Oc2c(Cl)cnn(-c3cc(C)cc(C)c3)c2=O)cc1`, for which the Potency in the experiment on CAOV3 is 28.2 µM (active). Moreover, the Potency entry in the experiment with Es-2, in the experiment on HeLa and in the experiment with Hek293T was “inactive” each time.
For the compound `Cc1cc(N2CCN(C(=O)Oc3ccc(-c4ccccc4)cn3)CC2)c2ccccc2n1`, the Potency result in the experiment with CAOV3, in the experiment on HeLa, in the experiment on Tov-21-G and with Tov112D was “inactive” in each case.
For the compound `Cn1nc(-c2ccc(C(F)(F)F)cc2)nc2c(=O)n(C)c(=O)nc1-2`, the Potency in the experiment with CAOV3 was 10 µM (active); in the experiment on Es-2, 15.8 µM (active); with HeLa, 20 µM (active); in the experiment with JEG-3, 10 µM (active); in the experiment on PA-1 it was 5.01 µM (active); in the experiment on SKOV3, 17.8 µM (active). Besides, the results for the Potency in the experiment with Tov-21-G and in the experiment on Tov112D were 12.6 µM (active) and 7.94 µM (active), respectively.
With `C[C@H](Nc1ncnc2nc[nH]c12)c1cc2cccc(Cl)c2c(=O)n1-c1ccccc1`, the Potency entry in the experiment with CAOV3, in the experiment with Es-2, with HeLa, in the experiment on JEG-3, in the experiment with OV90 and with Tov112D was “inactive” throughout. Moreover, the activity change, negative = inhibition in experiment [1] (Viability) was -19.3%.
Regarding `C=C1CC[C@@H]2[C@](C)(CO)[C@H](O)CC[C@@]2(C)[C@@H]1C/C=C1/C(=O)OCC1O` (stereo partly drawn), the Potency result with CAOV3, in the experiment on HeLa, with JEG-3, in the experiment with OV90 and in the experiment with SKOV3 was “inactive” throughout.
Turning to `COc1ccc(CNc2nc(N(CCO)CCO)nc3c2ncn3C(C)C)cc1`, in the experiment on CAOV3, the Potency result was “inactive”. Moreover, the Potency in the experiment with Es-2 was 22.4 µM (active); in experiment [1] (HiBiT), 5.57 µM (active). In experiment [1] (Viability), the activity change, negative = inhibition is 13%.
In the case of `C/C=C/C=C/C=C/C(=O)O[C@@H]1C=C2COC(=O)[C@]2(O)[C@@]2(C)CCCC(C)(C)[C@H]12`, the Potency result with CAOV3, in the experiment on Es-2, with HeLa, in the experiment with Hek293T, in the experiment with JEG-3 and in the experiment with OV90 was “inactive” throughout. In addition, the Potency entry with PA-1, in the experiment with Tov-21-G and in the experiment with Tov112D was “inactive” throughout.
For the compound `Cc1[nH]c2ccc(F)cc2c1-c1nc2c3cccnc3c3ncccc3c2[nH]1`, the Potency with CAOV3 was 3.98 µM (active); in the experiment with Es-2, 14.1 µM (active); in the experiment with OV90, 5.62 µM (active); with PA-1, 7.94 µM (active); in the experiment on Tov112D it was 3.98 µM (active). Further, the Potency entry in the experiment on HeLa, with JEG-3 and with Tov-21-G was “inactive” each time.
In the case of `C=C1C(=O)O[C@H]2C3=C(C)CCC[C@]3(C)C(=O)C[C@@H]12`, the Potency with CAOV3 was 31.6 µM (active); in the experiment with Es-2, 31.6 µM (active); in the experiment with Tov-21-G, 20 µM (active). The Potency result in the experiment with HeLa and with JEG-3 was “inactive” in each case.
Turning to `COc1cc2c(Nc3cc(F)c(Cl)c(Cl)c3)ncnc2cc1OCC1CCCN(C)CCC1`, the Potency was 12.6 µM (active) in the experiment with CAOV3, 15.8 µM (active) in the experiment on OV90 and 17.8 µM (active) in the experiment with SKOV3. In the experiment on JEG-3, the Potency result was “inactive”.
For `Cc1csc2c(N[C@@H](C)CN3CCN(S(=O)(=O)c4ccc(Cl)c(Cl)c4)CC3)ncnc12`, the Potency result in the experiment on CAOV3, with HeLa, in the experiment on JEG-3, with PA-1, in the experiment on Tov-21-G and in the experiment on Tov112D was “inactive” in each case.
`COc1cc(O)c2c(c1)/C=C/C[C@H](O)[C@H](O)C(=O)/C=C\C[C@H](C)OC2=O`: the Potency is 22.4 µM (active) with CAOV3; 15.8 µM (active) with Es-2; 15.8 µM (active) in the experiment with Hek293T; 14.1 µM (active) in the experiment on PA-1; 17.8 µM (active) with Tov-21-G. For the same compound, the Potency result with JEG-3 was “inactive”.
